This is an account of results in article PMC7862700, “An all-to-all approach to the identification of sequence-specific readers for epigenetic DNA modifications on cytosine”.

Holding throughout (assay): DAPPL (digital affinity profiling via proximity ligation, sequencing); 10 mM Tris-HCl pH 7.5, 50 mM NaCl, 1 mM DTT, 4% glycerol, room temperature, 30 min; GST-TFs on glutathione beads, 16-mer random dsDNA library, 0.1% formaldehyde crosslink after washing; high values mean tight binding
Conditions in all cases: protein: recombinant; tags: N-terminal GST; dsDNA, one strand shown

One test deals with T1, FLI1 (Homo sapiens, UniProt Q01543 1-452).
T1 sequence: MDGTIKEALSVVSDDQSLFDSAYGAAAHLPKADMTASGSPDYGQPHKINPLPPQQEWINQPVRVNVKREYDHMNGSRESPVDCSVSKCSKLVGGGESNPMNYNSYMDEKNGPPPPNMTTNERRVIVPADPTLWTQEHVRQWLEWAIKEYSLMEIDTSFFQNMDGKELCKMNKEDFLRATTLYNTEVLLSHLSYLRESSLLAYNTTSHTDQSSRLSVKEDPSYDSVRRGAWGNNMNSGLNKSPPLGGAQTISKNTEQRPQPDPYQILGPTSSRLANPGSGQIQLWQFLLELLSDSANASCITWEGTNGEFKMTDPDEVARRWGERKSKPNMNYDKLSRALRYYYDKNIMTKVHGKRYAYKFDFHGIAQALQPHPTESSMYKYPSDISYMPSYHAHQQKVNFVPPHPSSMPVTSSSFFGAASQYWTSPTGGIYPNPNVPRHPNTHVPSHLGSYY
The method in brief:
(§1)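 The binding signal reported is, for every hexamer, its read frequency for a factor over its read frequency for the tag-only sample. Reads came from pools of yeast-expressed, GST-fused human transcription factors on glutathione beads, barcoded with DNA and mixed with that sample, which were incubated with 200 nmole of a random double-stranded 16-mer DNA library in Tris/NaCl/DTT/glycerol buffer at room temperature for 30 min. After washing, the pools were crosslinked with 0.1% formaldehyde, proximity-ligated with BsaI/T4 ligase for 1 h at 37 °C, PCR-amplified and sequenced on an Illumina NextSeq500.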

Another test addresses T2, ELK1 (Homo sapiens, UniProt P19419 1-428).
T2 sequence: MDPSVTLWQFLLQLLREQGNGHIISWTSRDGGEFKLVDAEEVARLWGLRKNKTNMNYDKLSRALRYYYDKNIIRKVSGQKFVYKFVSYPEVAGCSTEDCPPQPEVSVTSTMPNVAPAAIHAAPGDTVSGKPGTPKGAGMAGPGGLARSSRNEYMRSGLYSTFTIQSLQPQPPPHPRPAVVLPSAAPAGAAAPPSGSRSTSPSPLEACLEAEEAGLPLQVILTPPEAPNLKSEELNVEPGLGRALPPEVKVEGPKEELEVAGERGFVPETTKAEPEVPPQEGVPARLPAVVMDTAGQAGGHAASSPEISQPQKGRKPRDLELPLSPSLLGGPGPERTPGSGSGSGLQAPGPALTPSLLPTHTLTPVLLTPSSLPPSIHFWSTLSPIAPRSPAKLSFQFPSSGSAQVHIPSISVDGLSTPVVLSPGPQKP
An outline of the steps: as §1

A further test addresses T3, GABPA (Homo sapiens, UniProt Q06546 1-454).
T3 sequence: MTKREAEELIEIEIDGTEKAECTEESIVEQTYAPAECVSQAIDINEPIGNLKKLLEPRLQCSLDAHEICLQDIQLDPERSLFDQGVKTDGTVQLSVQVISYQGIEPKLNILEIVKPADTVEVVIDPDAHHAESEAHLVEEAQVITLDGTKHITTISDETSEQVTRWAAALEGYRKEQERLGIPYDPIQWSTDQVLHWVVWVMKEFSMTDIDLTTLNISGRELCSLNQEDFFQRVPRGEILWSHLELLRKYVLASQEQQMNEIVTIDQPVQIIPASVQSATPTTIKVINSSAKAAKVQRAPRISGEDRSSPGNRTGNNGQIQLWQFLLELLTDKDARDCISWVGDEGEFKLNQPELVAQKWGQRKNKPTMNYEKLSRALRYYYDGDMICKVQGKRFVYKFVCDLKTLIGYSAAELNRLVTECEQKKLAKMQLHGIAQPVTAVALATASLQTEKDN
An outline of the steps:
as §1

For the next test, the target named is T4, ERG (Homo sapiens, UniProt P11308 1-479).
T4 sequence: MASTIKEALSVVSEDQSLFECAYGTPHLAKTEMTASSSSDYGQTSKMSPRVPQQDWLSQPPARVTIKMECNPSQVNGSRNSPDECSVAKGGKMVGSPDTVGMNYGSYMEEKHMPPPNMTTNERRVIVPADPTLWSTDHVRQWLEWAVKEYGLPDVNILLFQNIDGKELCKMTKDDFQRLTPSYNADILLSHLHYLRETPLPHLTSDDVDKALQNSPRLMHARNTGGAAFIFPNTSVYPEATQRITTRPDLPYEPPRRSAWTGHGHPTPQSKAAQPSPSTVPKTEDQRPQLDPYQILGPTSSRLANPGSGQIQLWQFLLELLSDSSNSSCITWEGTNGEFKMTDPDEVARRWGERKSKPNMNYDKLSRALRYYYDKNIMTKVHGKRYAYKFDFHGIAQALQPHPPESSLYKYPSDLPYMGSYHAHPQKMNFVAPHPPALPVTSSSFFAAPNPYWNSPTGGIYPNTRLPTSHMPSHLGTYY
An outline of the steps:
as §1

In another test the target is ELF1 (Homo sapiens, UniProt P32519 1-619). An outline of the steps:
as §1

The target in a further test is T5, EHF (Homo sapiens, UniProt Q9NZC4 1-300).
T5 sequence: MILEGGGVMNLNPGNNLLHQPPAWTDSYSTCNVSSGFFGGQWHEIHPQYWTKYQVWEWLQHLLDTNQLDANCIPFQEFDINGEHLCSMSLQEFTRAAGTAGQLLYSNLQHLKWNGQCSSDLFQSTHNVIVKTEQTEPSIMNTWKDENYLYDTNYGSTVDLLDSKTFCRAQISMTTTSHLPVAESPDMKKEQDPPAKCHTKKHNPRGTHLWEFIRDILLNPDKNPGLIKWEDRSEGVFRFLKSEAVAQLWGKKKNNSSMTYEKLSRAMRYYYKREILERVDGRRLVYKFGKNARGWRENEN
The method in brief: as §1

The target of a further test is SPI1 (Homo sapiens, UniProt P17947 1-270). The method in brief: as §1
The target in a further test is SPIB (Homo sapiens, UniProt Q01892 1-262). The method in brief: as §1
Chain of SPIB (Q01892 whole entry): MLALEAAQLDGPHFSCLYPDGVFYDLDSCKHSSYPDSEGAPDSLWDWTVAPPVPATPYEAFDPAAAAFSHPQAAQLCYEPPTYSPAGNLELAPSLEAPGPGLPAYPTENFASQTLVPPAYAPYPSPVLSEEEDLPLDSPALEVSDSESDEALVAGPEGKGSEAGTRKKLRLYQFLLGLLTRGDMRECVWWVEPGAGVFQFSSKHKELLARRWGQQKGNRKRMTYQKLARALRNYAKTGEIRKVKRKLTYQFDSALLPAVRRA
The target of another test is T6, ELK3 (Homo sapiens, UniProt P41970 1-407).
T6 sequence: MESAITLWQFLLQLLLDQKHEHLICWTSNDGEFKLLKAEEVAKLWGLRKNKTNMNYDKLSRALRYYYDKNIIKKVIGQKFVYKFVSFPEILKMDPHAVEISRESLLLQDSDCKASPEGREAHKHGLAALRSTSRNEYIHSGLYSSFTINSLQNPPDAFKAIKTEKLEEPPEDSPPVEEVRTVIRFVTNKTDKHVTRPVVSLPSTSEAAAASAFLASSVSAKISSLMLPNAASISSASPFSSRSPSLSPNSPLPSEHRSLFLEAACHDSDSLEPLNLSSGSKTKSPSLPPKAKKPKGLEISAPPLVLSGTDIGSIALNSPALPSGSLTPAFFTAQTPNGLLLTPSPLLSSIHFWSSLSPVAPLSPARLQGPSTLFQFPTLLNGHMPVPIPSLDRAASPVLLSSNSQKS
An outline of the steps:
as §1

The target in the next test is T7, FEV (Homo sapiens, UniProt Q99581 1-238).
T7 sequence: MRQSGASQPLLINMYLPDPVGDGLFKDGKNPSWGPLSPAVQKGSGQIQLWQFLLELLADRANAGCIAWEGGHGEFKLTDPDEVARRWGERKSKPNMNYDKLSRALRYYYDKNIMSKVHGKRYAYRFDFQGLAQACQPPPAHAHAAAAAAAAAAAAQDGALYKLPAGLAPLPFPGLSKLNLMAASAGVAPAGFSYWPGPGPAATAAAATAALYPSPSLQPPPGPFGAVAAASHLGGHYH
The method in brief:
as §1

The target of the next test is ETV5 (Homo sapiens, UniProt P41161 1-510). An outline of the steps:
as §1

The next test deals with T8, SPIC (Homo sapiens, UniProt Q8N5J4 1-248).
T8 sequence: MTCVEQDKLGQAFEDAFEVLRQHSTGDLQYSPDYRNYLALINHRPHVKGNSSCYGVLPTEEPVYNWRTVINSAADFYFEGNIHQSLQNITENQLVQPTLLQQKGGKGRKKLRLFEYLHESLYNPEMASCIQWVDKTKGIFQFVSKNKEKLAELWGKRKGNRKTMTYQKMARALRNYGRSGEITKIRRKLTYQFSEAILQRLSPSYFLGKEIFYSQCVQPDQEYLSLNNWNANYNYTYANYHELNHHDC
The method in brief: as §1

For the next test, the target named is ELF4 (Homo sapiens, UniProt Q99607 1-663). An outline of the steps: as §1
Chain of ELF4 (Q99607 whole entry): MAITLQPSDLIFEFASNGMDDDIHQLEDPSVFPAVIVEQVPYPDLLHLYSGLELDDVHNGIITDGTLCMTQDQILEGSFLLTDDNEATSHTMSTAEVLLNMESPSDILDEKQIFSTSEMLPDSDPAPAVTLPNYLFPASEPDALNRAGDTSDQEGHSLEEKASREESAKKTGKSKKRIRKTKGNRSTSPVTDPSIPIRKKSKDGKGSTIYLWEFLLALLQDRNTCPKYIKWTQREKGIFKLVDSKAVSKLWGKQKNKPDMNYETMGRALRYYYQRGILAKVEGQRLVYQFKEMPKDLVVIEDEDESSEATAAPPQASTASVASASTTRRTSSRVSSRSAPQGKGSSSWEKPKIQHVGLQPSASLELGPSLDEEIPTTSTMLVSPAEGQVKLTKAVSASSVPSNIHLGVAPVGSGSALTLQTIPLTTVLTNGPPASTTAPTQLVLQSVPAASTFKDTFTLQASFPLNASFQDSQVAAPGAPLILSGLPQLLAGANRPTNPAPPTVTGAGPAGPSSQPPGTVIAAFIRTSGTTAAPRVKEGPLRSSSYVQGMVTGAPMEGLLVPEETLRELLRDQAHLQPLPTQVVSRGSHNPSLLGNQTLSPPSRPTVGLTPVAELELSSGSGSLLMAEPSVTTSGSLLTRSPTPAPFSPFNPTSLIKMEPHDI
A further test addresses T9, ELK4 (Homo sapiens, UniProt P28324-2 1-405).
T9 sequence: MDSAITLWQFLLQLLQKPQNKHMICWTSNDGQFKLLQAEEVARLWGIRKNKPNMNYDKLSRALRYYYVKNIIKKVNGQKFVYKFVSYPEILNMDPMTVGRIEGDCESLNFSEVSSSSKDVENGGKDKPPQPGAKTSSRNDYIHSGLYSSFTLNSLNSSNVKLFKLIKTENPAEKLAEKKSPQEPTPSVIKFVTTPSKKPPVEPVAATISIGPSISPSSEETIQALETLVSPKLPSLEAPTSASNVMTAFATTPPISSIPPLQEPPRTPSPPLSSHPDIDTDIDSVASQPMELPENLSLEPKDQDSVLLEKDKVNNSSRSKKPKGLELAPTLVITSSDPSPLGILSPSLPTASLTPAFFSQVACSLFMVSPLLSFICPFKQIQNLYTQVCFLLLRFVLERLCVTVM
An outline of the steps:
as §1

The target in the next test is T10, ETV2 (Homo sapiens, UniProt O00321 1-342).
T10 sequence: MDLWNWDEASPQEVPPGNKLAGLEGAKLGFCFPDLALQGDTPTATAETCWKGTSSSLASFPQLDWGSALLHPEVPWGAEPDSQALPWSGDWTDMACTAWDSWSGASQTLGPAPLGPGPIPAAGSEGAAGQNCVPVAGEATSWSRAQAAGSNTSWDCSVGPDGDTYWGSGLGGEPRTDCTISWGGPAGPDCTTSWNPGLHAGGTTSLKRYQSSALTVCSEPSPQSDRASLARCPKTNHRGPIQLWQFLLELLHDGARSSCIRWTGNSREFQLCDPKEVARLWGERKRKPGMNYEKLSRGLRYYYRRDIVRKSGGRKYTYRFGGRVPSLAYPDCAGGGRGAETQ
An outline of the steps:
as §1

For another test, the target named is T11, ELF3 (Homo sapiens, UniProt P78545 1-371).
T11 sequence: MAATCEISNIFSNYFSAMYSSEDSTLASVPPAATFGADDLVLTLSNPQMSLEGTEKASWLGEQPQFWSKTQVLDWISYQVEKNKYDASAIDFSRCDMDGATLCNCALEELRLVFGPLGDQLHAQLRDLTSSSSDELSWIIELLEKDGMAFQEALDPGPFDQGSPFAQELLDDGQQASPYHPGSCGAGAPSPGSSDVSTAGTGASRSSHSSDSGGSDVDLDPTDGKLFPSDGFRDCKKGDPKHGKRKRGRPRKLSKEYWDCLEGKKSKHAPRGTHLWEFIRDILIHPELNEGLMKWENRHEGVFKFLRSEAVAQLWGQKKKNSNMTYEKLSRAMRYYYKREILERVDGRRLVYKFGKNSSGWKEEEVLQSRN
An outline of the steps: as §1

The target in a further test is ETV1 (Homo sapiens, UniProt P50549 1-477). The method in brief: as §1
Chain of ETV1 (P50549 whole entry): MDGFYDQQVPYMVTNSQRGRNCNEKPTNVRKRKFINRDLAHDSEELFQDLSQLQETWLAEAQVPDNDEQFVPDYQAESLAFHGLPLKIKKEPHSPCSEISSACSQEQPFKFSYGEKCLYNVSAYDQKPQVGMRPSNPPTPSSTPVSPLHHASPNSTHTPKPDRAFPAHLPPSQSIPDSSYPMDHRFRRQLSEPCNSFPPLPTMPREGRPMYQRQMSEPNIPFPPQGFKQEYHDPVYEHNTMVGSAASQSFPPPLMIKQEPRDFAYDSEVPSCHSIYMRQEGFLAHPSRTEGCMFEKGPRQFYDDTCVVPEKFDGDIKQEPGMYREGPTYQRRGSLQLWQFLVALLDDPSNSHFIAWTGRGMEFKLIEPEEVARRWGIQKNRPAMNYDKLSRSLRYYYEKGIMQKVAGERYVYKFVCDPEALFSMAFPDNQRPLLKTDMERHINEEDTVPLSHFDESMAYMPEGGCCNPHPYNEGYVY

Chain of ETV5 (P41161 whole entry): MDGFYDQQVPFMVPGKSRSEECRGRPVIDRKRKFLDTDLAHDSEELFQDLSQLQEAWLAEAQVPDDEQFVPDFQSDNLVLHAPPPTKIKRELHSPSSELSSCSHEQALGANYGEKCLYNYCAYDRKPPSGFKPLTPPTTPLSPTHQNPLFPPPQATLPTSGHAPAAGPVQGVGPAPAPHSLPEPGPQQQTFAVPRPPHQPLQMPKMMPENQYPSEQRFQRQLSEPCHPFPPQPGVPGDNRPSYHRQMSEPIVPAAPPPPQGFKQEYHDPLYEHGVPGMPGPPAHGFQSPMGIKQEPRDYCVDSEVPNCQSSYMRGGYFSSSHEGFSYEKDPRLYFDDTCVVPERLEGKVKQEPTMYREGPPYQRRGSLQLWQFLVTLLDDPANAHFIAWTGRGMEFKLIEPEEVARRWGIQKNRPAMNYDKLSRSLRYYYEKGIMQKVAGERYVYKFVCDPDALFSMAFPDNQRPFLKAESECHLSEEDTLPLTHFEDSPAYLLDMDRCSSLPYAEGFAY
Chain of ELF1 (P32519 whole entry): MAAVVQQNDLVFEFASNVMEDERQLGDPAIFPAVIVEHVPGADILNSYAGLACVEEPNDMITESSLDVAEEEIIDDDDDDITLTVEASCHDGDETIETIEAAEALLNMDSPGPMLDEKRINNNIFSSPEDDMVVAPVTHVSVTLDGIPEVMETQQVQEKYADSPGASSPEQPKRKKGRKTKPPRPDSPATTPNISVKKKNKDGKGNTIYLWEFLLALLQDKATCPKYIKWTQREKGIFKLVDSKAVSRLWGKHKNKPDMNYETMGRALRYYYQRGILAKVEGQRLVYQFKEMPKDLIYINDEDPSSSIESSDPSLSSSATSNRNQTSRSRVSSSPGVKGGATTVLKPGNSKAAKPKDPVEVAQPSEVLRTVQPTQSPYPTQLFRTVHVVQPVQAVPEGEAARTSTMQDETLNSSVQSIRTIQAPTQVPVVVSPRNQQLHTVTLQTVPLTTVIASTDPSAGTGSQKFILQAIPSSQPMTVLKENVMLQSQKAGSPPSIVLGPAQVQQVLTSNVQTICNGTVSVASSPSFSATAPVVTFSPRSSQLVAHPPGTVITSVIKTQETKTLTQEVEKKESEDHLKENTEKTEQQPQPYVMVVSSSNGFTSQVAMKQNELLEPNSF

Regarding GTTTCA, the binding signal is 1.34 fold enrichment (6-mer frequency, TF over GST control) with FLI1; 1.27 fold enrichment (6-mer frequency, TF over GST control) in the test with ELK1; 1.35 fold enrichment (6-mer frequency, TF over GST control) with GABPA; 1.3 fold enrichment (6-mer frequency, TF over GST control) with ERG; 1.4 fold enrichment (6-mer frequency, TF over GST control) in the test with ELF1; 1.3 fold enrichment (6-mer frequency, TF over GST control) with EHF. Moreover, the binding signal with SPI1 is 1.32 fold enrichment (6-mer frequency, TF over GST control); with SPIB, 1.24 fold enrichment (6-mer frequency, TF over GST control); with ELK3, 1.44 fold enrichment (6-mer frequency, TF over GST control); with FEV, 1.31 fold enrichment (6-mer frequency, TF over GST control); with ETV5, 1.26 fold enrichment (6-mer frequency, TF over GST control); in the test with SPIC it was 1.06 fold enrichment (6-mer frequency, TF over GST control). The binding signal with ELF4 is 1.33 fold enrichment (6-mer frequency, TF over GST control); with ELK4, 1.28 fold enrichment (6-mer frequency, TF over GST control); with ETV2, 1.15 fold enrichment (6-mer frequency, TF over GST control); with ELF3 it was 1.28 fold enrichment (6-mer frequency, TF over GST control); in the test with ETV1, 1.43 fold enrichment (6-mer frequency, TF over GST control).
For CAATAG, the binding signal in the test with FLI1 was 1.07 fold enrichment (6-mer frequency, TF over GST control); in the test with ELK1 it was 1.07 fold enrichment (6-mer frequency, TF over GST control); with GABPA, 1.22 fold enrichment (6-mer frequency, TF over GST control); with ERG, 1.04 fold enrichment (6-mer frequency, TF over GST control); in the test with ELF1, 1.07 fold enrichment (6-mer frequency, TF over GST control); with EHF, 1.13 fold enrichment (6-mer frequency, TF over GST control). Besides, the binding signal was 1.04 fold enrichment (6-mer frequency, TF over GST control) with SPI1; 1.08 fold enrichment (6-mer frequency, TF over GST control) in the test with SPIB; 1.13 fold enrichment (6-mer frequency, TF over GST control) with ELK3; 1.11 fold enrichment (6-mer frequency, TF over GST control) in the test with ETV5; 1.07 fold enrichment (6-mer frequency, TF over GST control) with SPIC; 1.09 fold enrichment (6-mer frequency, TF over GST control) with ELF4. Further, the binding signal is 1.15 fold enrichment (6-mer frequency, TF over GST control) with ELK4; 1.01 fold enrichment (6-mer frequency, TF over GST control) in the test with ETV2; 1.2 fold enrichment (6-mer frequency, TF over GST control) with ELF3; 1.02 fold enrichment (6-mer frequency, TF over GST control) in the test with ETV1.
